A selection: hits, their analogues and other compounds. The true share with any hit is near 7.4%.
ELG1 genotox: induces genotoxicity in HEK293T cells with luciferase-tagged ELG1; Potency, µM (highest dose often 46 µM), for the others: at the top dose activity change, positive = activation, most hits filed as activators; 330,000 compounds, 1.3% hits; HEK293T ELG1-luciferase reporter, luminescence, 16 h; further: % of control where 0% means no effect; nearly all actives have a fitted effect of over 60% in size
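Cells (2,000/well) expressing the ELG1-luciferase fusion are dosed by pin tool and kept 16 hr at 37 °C, 5% CO2. Signal comes from ONE-Glo luciferase reagent after 30 min at room temperature.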
Luc counter: Kinase-Glo luciferase inhibition (counter-screen). Potency, µM (series often up to 38.3 µM), inactives show at the top dose activity change, negative = inhibition, usual class: inhibitors. Kinase-Glo luciferase, ATP luminescence, 8 min. 200,000 compounds, 0.28% hits. AID 1379. Q27757; further: on the % scale 0 is the no-effect control and ±100 the full control effect; nearly all actives have a fitted effect of over 60% in size
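Compounds were added to a substrate mix at pH 7.2 (50 mM imidazole, 10 uM ATP, within the enzyme's linear range), followed by Kinase-Glo detection reagent; luminescence was measured after 8 minutes at ambient temperature.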
SMN2 splice up: enhancers of SMN2 splice variant expression. HEK293 SMN2-luciferase splicing reporter, luminescence, 30-36 h. Potency, µM (doses to about 46.1 µM), without a hit: top-dose activity change, positive = activation, hits mostly activators. 210,000 compounds, 2.8% hits. AID 1458; further: % of control where 0% means no effect; nearly all actives have a fitted effect of over 55% in size
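qHTS luciferase splicing reporter: luminescence rises when SMN2 exon 7 is included in transfected HEK293 cells. Compound exposure lasted 30-36 h at 37C, with 4.5 mM final sodium butyrate as control, followed by a ONE-Glo read.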
NPC1 prom act: activators of NPC1 promoter. AID 485313. Potency, µM (doses to about 9.22 µM), for the others: at the top dose activation, actives largely listed as activators. Huh7 NPC1 promoter luciferase reporter, 24 h. 320,000 compounds, 2.4% hits; further: % of control where 0% means no effect; nearly all actives have a fitted effect of over 60% in size
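Quantitative HTS used a cell-based reporter: Huh7 cells stably bearing the NPC1 promoter upstream of luciferase were treated with compounds for 24 h, and promoter activation was read as luminescence.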
Rab9 promoter act: activators of Rab9 promoter; Huh7 Rab9 promoter-luciferase reporter, luminescence, 24 h; Potency, µM (doses to about 9.22 µM), for inactives: at the highest dose activation, negative = inhibition, usual class: activators; 320,000 compounds, 2.8% hits; AID 485297; further: % of control where 0% means no effect; nearly all actives have a fitted effect of over 60% in size
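Promoter activation is measured as luciferase luminescence in Huh7 cells stably transfected with a Rab9 promoter–luciferase construct, following 24 h compound exposure at 37 °C and 10 min reagent incubation at ambient temperature.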
FLuc modulator: firefly luciferase modulation, counter-screen for miR-21 project. P08659. purified FLuc, Km substrates, luminescence inhibition. Potency, µM (top dose mostly 57.5 µM), for inactives: at the highest dose activity change, negative = inhibition, actives largely listed as inhibitors. 360,000 compounds, 6.9% hits;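 further: plate controls were vehicle for no effect and reference inhibitor for full effect; nearly all actives have a fitted effect of over 55% in size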
Target sequence (P08659 whole entry, looked up): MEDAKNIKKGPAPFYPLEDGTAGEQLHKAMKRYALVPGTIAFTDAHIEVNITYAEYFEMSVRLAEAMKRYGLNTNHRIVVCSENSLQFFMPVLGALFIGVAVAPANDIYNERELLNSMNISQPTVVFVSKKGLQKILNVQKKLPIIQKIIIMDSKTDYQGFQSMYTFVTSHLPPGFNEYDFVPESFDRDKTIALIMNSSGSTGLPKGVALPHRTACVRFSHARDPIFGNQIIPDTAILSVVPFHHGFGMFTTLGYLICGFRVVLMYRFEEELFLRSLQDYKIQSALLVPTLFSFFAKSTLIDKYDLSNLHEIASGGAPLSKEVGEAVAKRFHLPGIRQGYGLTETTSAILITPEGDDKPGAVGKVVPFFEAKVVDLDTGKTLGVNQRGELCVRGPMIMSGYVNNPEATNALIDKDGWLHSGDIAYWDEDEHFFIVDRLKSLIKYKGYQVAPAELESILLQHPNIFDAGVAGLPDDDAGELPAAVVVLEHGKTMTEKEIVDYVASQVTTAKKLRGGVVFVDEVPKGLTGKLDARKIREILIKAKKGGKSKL
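Purified P. pyralis luciferase, 10 nM final, with Km-level 10 uM D-luciferin and 10 uM ATP in 50 mM Tris acetate pH 7.5, 10 mM Mg acetate, 0.01% Tween-20, 0.05% BSA; 6-point qHTS titration about 60 µM downward; luminescence read.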
* hit, by the source's call; ? = inconclusive; / = no result given; [ ] = another dose, or the depositor's remark. The call rests on the fitted dose curve; in most records, active means well fitted curve in the direction sought with a large enough effect; inconclusive means small, poorly fitted or top-dose-only effect, or another doubt; inactive means no such curve, though single readings can be large; an effect the other way counts as inactive or inconclusive. Potency means the concentration at half of the fitted maximal effect.

SMILES	ELG1 genotox	Luc counter	SMN2 splice up	NPC1 prom act	Rab9 promoter act	FLuc modulator
CCOC(=O)c1csc(NC(=O)c2ccc(OC)c(OC)c2)n1	5%	1%	7%	-3%	0%	-1%
Cc1ccc(OCc2ccc(-c3ccccc3)cc2)c([N+](=O)[O-])n1	27%	/	/	18%	21%	?
COc1ccc(-c2cc3ccc(O)c(CN4CCCC4)c3oc2=O)cc1OC	/	/	/	/	/	15µM*
CCC1CN(C(=O)N2CCC(C(=O)NCCC3=CCCCC3)CC2)c2cc(C)ccc2O1 (configuration not stated)	/	/	/	/	/	6%
O=C(Nc1nc(-c2nc3ccccc3s2)cs1)c1ccco1	?	-1%	22µM*	?	?	?
O=C(CSc1nc(-c2ccc(F)cc2)[nH]c1-c1ccc(F)cc1)Nc1ccc2c(c1)OCO2	/	/	26%	/	/	-2%
CCOC(=O)N1CCN(C(=O)CSc2ccc(-c3ccc(OC)cc3)nn2)CC1	0%	-3%	-16%	1%	-6%	11µM*
CC(C)(C)c1ccc(/C=N/NC(=O)c2ccccn2)cc1	?	-15%	/	0.32µM*	0.89µM*	0.38µM*
CS/C(N)=C(C#N)/C(C#N)=C(\N)SC	/	-6%[39.9 µM]	/	/	/	/
CC1=N/C(=C\c2ccc([N+](=O)[O-])cc2)C(=O)N1c1ccc(F)cc1F	-1%	/	/	-4%	-1%	7.6µM*
O=C(Nc1cccc(Br)c1)c1ccc(CSc2ccccc2)cc1	5%	-5%	-8%	17%	14%	12µM*
CCN1CCN(C(=S)c2ccc(OCC(=O)NCc3ccccc3)cc2)CC1	0%	1%	7%	0%	-2%	2%
O=C(CCC(=O)N1CCCCCC1)NCc1ccc(F)cc1	0%	/	/	-3%	-8%	0%
O=C(COc1cccnc1[N+](=O)[O-])c1c[nH]c2ccccc12	6%	/	/	17%	12%	?
Cc1nnc(NC(=O)c2cccc(NC(=O)C(C)C)c2)s1	4%	-2%	6%	4%	5%	-16%
O=C1N=C(c2ccccc2)S/C1=C\c1cccs1	?	-12%	3%	24%	19%	3.8µM*
CC12CCC(C(=O)Nc3nccs3)(OC1=O)C2(C)C (configuration not stated)	1%	5%	6%	1%	2%	2%
Cc1ccc(NC(=O)COc2cccc(/C=C3\SC(=S)N(CCC(=O)O)C3=O)c2)cc1Cl	10%	/	/	16%	?	?
COc1ccc(Cl)c2c1[nH]c1nc(SCc3ccccn3)nnc12	21µM*	12%	6.3µM*	2.8µM*	1.8µM*	6µM*
O=C(Nc1ccc(OCC(=O)N2CCN(S(=O)(=O)c3ccccc3)CC2)cc1)c1ccco1	-4%	-7%	22%	3%	-1%	11µM*
O=C(Nc1nnc(-c2ccc(Br)cc2)o1)c1ccco1	6%	/	/	22%	?	2.7µM*
CN(C)c1ccc(C(=O)/C=C/c2ccco2)cc1	?	-12%	13µM*	3.2µM*	2.8µM*	0.38µM*
Clc1ccc(OCCn2cnc3ccccc32)c(Cl)c1	?	-1%	21%	?	?	27µM*
CC(=O)Nc1nc2ccccc2[nH]1	0%	-2%	20%	-5%	0%	-1%
O=C(Oc1ccccc1/C=C\C(=O)c1cc2ccccc2o1)c1ccccc1	?	-1%	?	4µM*	3.2µM*	17µM*
COc1ccc(-c2nc(C#N)c(N3CCC(C(N)=O)CC3)o2)cc1	-3%	0%	-9%	-3%	-2%	-13%
CN(C)c1ncccc1-c1nc2ccccc2s1	0%	-3%	4%	-1%	-3%	-13%
Cc1ccc(-c2nn(-c3ccccc3)cc2/C=N/n2c(-c3ccncc3)n[nH]c2=S)cc1	18%	/	/	-9%	-4%	-1%
